# Laboratory results published in PubChem BioAssay (EPA / NIEHS).
# Results filed as inconclusive are left out. More than one record can exist for a structure, and the calls need not agree. Activity calls are given as the source filed them. The calls were made as follows: active = hit-call score of the fitted dose curve at least 0.9, where 1 is the maximum; inconclusive = response in the unintended direction; inactive = score below 0.9.
# Assay: ATG_XTT_Cytotoxicity: Cytotoxicity Assessment in the Attagene TRANS-FACTORIAL HepG2 Assay (AID 2283584);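 as to AC50: cells exposed to compound for 24 h before reading; active means loss of viability signal versus DMSO baseline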
# Method: ATG_XTT_Cytotoxicity is a cell-based, single-readout assay that uses HepG2, a human liver cell line, with measurements taken at 24 hours after chemical dosing in a 24-well plate.ATG_XTT_Cytotoxicity is one of one assay component(s) measured or calculated from the ATG_XTT_Cytotoxicity assay. It is designed to make measurements of cell number, a form of viability reporter, as detected with […] signals by XTT cytotoxicity assay technology.Data from the assay component ATG_XTT_Cytotoxicity was analyzed into 1 assay endpoint. This assay endpoint, ATG_XTT_Cytotoxicity, was analyzed in the positive analysis fitting direction relative to DMSO as the negative control and baseline of activity. Using a type of viability reporter, loss-of-signal activity can be used to understand changes in the viability. Furthermore, this assay endpoint can be referred to as a primary readout, because the performed assay has only produced 1 assay endpoint. To generalize the intended target to other relatable targets, this assay endpoint is annotated to the cell cycle intended target family, where the subfamily is cytotoxicity.
# Human liver HepG2 cells are transiently transfected with multiple reporter transcription units (MRTUs) in 6-well plates using FuGene 6 reagent (Roche; 3 ml FuGene/1 mg DNA). The MRTU constructs are regulated by a cis-regulating element (promoter). […] A major difference between the CIS and TRANS system is that in CIS activities of endogenous TFs are measured, whereas the TRANS assay evaluates changes in activities of exogenous, chimeric NR-Gal4 proteins. […] At the end of 24 hour incubation, total RNA was isolated using TriZol reagent (Invitrogen). The isolated RNA is then reverse-transcribed using oligo(dT) primer and Mo-MLV reverse transcriptase (Invitrogen) with DNAse I (Ambion) treatment for 30 min. The one-tenth of the produced cDNA was amplified by PCR using Taq DNA polymerase (Invitrogen) and two reporter sequence-specific primers. The PCR products were fluorescently labeled by primer extension with 6-arboxyfluorescein (6-FAM) 5'-labeled reporter sequence-specific primer (2 min at 95 C, 20 s at 68 C and 10 min at 72 C) and these products were digested with 5U of HpaI (New England Biolabs) for 2h at 37 C. The fragments were purified using Qiaquick PCR columns (Qiagen), analyzed on an ABI 3130xL genetic analyzer (Applied Biosystems) with peak positions identified by using a set of X-rhodamine (ROX)-labeled MapMarker1000 molecular weight standards (BioVentures). The raw capillary electrophoresis data was processed using Attagraph software (Attagene).
SMILES,outcome,AC50
CCN(CC)N=O,inactive,–
CCC[CH2][Sn]([Cl])([CH2]CCC)[CH2]CCC,inactive,1800 nM (active)
CCC(C)c1ccc(O)cc1 (stereo not given),inactive,–
C[N+](C)(C)CC1CO1 (stereo not given),inactive,–
CN(C)c1ccccc1,inactive,–
OCCCBr,inactive,–
O=C1CCCO1,inactive,–
O=[N+]([O-])C(Br)(CO)CO,inactive,–
CCCCCCCCOC(=O)c1ccc(C(=O)OCCCCCCCC)c(C(=O)OCCCCCCCC)c1,inactive,–
Clc1ccc(C(c2ccc(Cl)cc2)C(Cl)Cl)cc1,inactive,–
C1=Cc2cccc3cccc1c23,inactive,–
Cc1ccc([N+](=O)[O-])cc1,inactive,–
CCCCCOC(=O)c1ccccc1C(=O)OCCCCC,inactive,–
CC(C)(OOC(C)(C)c1ccccc1)c1ccccc1,inactive,–
c1ccc(NNc2ccccc2)cc1,inactive,–
CC(C)(C)OOC(C)(C)CCC(C)(C)OOC(C)(C)C,inactive,–
Clc1ccc(Cl)c(Cl)c1,inactive,–
Cn1cc(-c2ccccc2)c(=O)c(-c2cccc(C(F)(F)F)c2)c1,inactive,–
c1ccc2c(c1)-c1cccc3cccc-2c13,inactive,–
CC(C)(C)C(O)(CCc1ccc(Cl)cc1)Cn1cncn1 (stereo not given),inactive,–

SMILES,outcome,AC50
CO[C@@H]1[C@H](OC(=O)NC(=O)CCl)CC[C@]2(CO2)[C@H]1[C@@]1(C)O[C@@H]1CC=C(C)C,inactive,–
OCCOCCO,inactive,–
CCN(CC)CCO,inactive,–
ClCCOCCCl,inactive,–
CCCCOC(=O)c1ccccc1C(=O)OCc1ccccc1,inactive,–
Nc1ccc(Cl)cc1N,inactive,–
N#CC(Br)(Br)C(N)=O,inactive,–
O=C(O)C1C2CCC(O2)C1C(=O)O (stereo not given),inactive,–
CCCCCCCCn1sccc1=O,inactive,–
CN(C)C(=O)Nc1ccc(Cl)cc1,inactive,–
CC(C)COC(=O)c1ccccc1C(=O)OCC(C)C,inactive,–
COC(=O)c1ccccc1N,inactive,–
Cc1cc(N=Nc2ccccc2C)ccc1N,inactive,–
Nc1ccc(Oc2ccc(N)cc2)cc1,inactive,–
COC(=O)Nc1nc2ccccc2[nH]1,inactive,–
C[C@]12C=CC3=C4CCC(=O)C=C4CC[C@H]3[C@@H]1CC[C@@H]2O,inactive,–
[O-][Cl+]O,inactive,–
[Cl-].[Cl-].[Hg+2],inactive,–
Clc1ccccc1Cl,inactive,–
